TbPYK inhibitor: qHTS of Trypanosoma Brucei Inhibitors. TbPYK enzyme, Kinase-Glo Plus ATP luminescence, 45 min. AID 624173, 2012. pyruvate kinase (Trypanosoma brucei), Q57TT1. 410,000 tested, 0.12% active. Potency, µM (highest dose often 76.8 µM), without a hit: at the top dose activity, negative = inhibition, hits mostly inhibitors; further: potency means the concentration at half of the fitted maximal effect; nearly all actives have a fitted effect of over 50% in size
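T. brucei PYK with substrate was exposed to pin-transferred compounds across a concentration series, then started with 130 uM ADP (final). After 45 min at room temperature, Kinase-Glo Plus luminescence was read, normalized and curve-fitted.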
HCMV inh: qHTS Assay for inhibitors of the human cytomegalovirus (HCMV). activity change, negative = inhibition, % at 57.5 µM. HFF cells, HCMV-luciferase reporter, 72 h; hits give low values. 410,000 tested, 4.5% active; in the data active means activity change below about -60%; inconclusive means no clear call, values can overlap the other calls; inactive means above about -39%
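Compounds were evaluated in HFFs infected with an HCMV luciferase reporter virus (MOI 1 PFU/cell). Luciferase in lysates collected 72 h post infection served as the replication measure.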
VACV mCherry inh: qHTS for Stage-Specific Inhibitors of Vaccinia Orthopoxvirus: mCherry Reporter Primary qHTS; Potency, µM (series often up to 36.5 µM), for inactives: at the top dose activity change, negative = inhibition, actives largely listed as inhibitors; Vaccinia virus mCherry reporter infection, fluorescence; AID 720579, 2013; 310,000 tested, 0.63% active; calls by dose curve; tested in A549 cells; further: potency means the concentration at half of the fitted maximal effect; nearly all actives have a fitted effect of over 35% in size
LmPK inhibitor: qHTS Assay for Inhibitors of Leishmania Mexicana Pyruvate Kinase (LmPK); Q27686; purified LmPK, Kinase-Glo ATP luminescence, 1 h; Potency, µM (series often up to 57.5 µM), inactives show at the top dose activity change, negative = inhibition, actives largely listed as inhibitors; 290,000 tested, 0.37% active; AID 1721, 2009; further: potency means the concentration at half of the fitted maximal effect
Target sequence (Q27686 whole entry, looked up): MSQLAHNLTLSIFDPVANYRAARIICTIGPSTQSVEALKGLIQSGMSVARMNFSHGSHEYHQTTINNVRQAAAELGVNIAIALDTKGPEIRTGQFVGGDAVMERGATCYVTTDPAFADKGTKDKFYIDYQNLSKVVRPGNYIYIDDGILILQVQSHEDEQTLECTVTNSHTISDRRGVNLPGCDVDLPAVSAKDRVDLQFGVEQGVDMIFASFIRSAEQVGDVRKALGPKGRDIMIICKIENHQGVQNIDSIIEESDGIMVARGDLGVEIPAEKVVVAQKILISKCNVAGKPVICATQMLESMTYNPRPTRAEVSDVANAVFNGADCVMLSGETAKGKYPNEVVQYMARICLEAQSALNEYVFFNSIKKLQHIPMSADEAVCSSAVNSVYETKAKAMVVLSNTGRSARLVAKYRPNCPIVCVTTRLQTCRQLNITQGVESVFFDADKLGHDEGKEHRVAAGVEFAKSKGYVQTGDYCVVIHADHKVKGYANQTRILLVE
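ATP generated from ADP (0.1 mM) and PEP (0.5 mM) by 0.1 nM LmPK over 1 h at room temperature (pH 7.2 imidazole buffer) was detected by coupled luciferase luminescence. Values were normalized to uninhibited and no-enzyme wells.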
Vaccinia Venus: qHTS for Stage-Specific Inhibitors of Vaccinia Orthopoxvirus: Venus Reporter Primary qHTS; Potency, µM (highest dose often 36.5 µM), without a hit: top-dose activity change, negative = inhibition, hits mostly inhibitors; 330,000 tested, 0.46% active; AID 720580, 2013; Vaccinia virus Venus reporter expression, fluorescence; calls by dose curve; tested in A549 cells; further: potency means the concentration at half of the fitted maximal effect; nearly all actives have a fitted effect of over 30% in size
An asterisk follows results filed as active; i = inactive; ? = inconclusive; . = not tested or not shown; + = active, no number; ! = not confirmed by another sample; [ ] = another dose, or the depositor's remark. Rows were chosen to be rich in hits. Some 5% of all compounds tested hit in one or more screens of this group. Unless noted, the call rests on the fitted dose curve; in most records, active means well fitted curve in the direction sought with a large enough effect; inconclusive means small, poorly fitted or top-dose-only effect, or another doubt; inactive means no such curve, though single readings can be large; an effect the other way counts as inactive or inconclusive. On the % scale 0 is the no-effect control and ±100 the full control effect.

SMILES	TbPYK inhibitor	HCMV inh	VACV mCherry inh	LmPK inhibitor	Vaccinia Venus
COc1cc(NCc2ccccc2)c2ncn(C(C)C)c2c1	-8%	22	-25%	.	-23%
CCCC1(CCC)C(=O)NC(=Nc2ccccc2)NC1=O	-5%	68	i	12%	0%
Cn1nc(-c2cccnc2)nc2c(=O)n(C)c(=O)nc1-2	.	.	3.2µM*	.	2.5µM*
COc1ccccc1N1CCN(C(=O)c2sc3nc(-c4ccc(F)cc4)cn3c2C)CC1	4%	-61*	?	-1%	?
Cc1ccc(S(=O)(=O)N2CCOCC2)cc1C(=O)Nc1cccc(C(=O)NC2CC2)c1	-3%	-1	.	.	.
CCc1cc(C(=O)N2CCCC(C(=O)c3ccc(Oc4ccccc4)cc3)C2)n(C)n1 (stereo unspecified)	0%	?	-5%	1%	-27%
CCCCn1c(N)c(N(CC(C)C)C(=O)CSc2n[nH]c(-c3ccc(C)cc3)n2)c(=O)[nH]c1=O	-3%	21	-15%	.	-12%
CC1CC(C)C[N+](=C2C=C(N3CCCC3)CC(C)(C)C2)C1 (stereo unspecified)	?	-102*	.	0%	.
CCCN(CC(=O)Nc1ccccc1C)C(=O)C1CCN(S(=O)(=O)c2ccc(C)c(C)c2)CC1	7%	-61*	i	.	?
COc1ccc(NC(=O)c2cc(C)nc3ccccc23)cc1S(=O)(=O)N1CCOCC1	3%	26	-3%	.	-15%
CCOc1cc(/C=N/Nc2nnc(C)n2N)ccc1OC(C)=O	-6%	-28	28µM*	-4%	?
CCOc1ccc(NC(=O)CCc2c(C)nc3c(-c4ccccc4)c(C)nn3c2C)cc1	0%	-7	-4%	.	-9%
CCN1CCN(CCNC(=O)c2ccc(/C=C3/Sc4ccccc4N(Cc4ccccc4C)C3=O)cc2)CC1	0%	-63*	?	0%	?
Cc1ccc(C)c(OCC(=O)NCC2COc3ccccc3O2)c1 (stereo unspecified)	2%	-15	.	.	.
Cc1ccc(Cn2c(C(=O)O)c(CNCc3ccc(C)o3)c3ccc(C)cc32)cc1	4%	6	-12%	.	-7%
Cc1ccc2nc(Cl)c3cc(C(=O)NCCCN4CCCC4)sc3c2c1	-12%	-35	i	-9%	?
COc1ccc(-c2nc(NC(=O)c3n[nH]c(=O)c4ccccc34)sc2C)cc1	2%	-60*	-3%	-1%	0%
Cc1ccnc(N/C=C(/NC(=O)c2ccccc2)C(=O)NN)n1	2%	-82*	-7%	3%	-13%
COc1ccc(Cl)cc1NC(=S)NNC(=O)C1(C)CC1(Cl)Cl (stereo unspecified)	-17%	-27	-5%	4%	-20%
O=C(OCc1ccc(Br)cc1)c1ccncc1	3%	16	.	5%	.
Cc1nn(C)cc1CN(C)C(=O)c1nn2c(c1Cl)NC(c1cccs1)CC2C(F)(F)F (stereo unspecified)	2%	-78*	-23%	0%	-24%
CCOC(=O)CCCCCCCCCCCCC1C=CCC1 (stereo unspecified)	.	.	i	.	0%
Cc1ccc(S(=O)(=O)c2ncccc2N)cc1	0%	-8	i	8%	-20%
CCOC(=O)c1cc(-c2ccccc2)n(CC(=O)Nc2ccc(OC)c(OC)c2)c1C	1%	-23	?	0%	?
COC(=O)C(Cc1c[nH]c2ccccc12)NC(=O)COc1cccc(C)c1 (stereo unspecified)	-5%	35	-8%	.	0%
SMILES	TbPYK inhibitor	HCMV inh	VACV mCherry inh	LmPK inhibitor	Vaccinia Venus
COCCCNC(=O)c1c[nH]c2ccc(S(=O)(=O)N3CCc4ccccc43)cc2c1=O	7%	0	?	8%	?
CCCNC(=O)c1cc(S(=O)(=O)N2CCc3ccccc32)ccc1F	2%	-22	-17%	-1%	-9%
COc1ccc(CC2NC[C@H](O)[C@H]2OC(C)=O)cc1 (stereo partly specified)	.	.	0.79µM*	.	1µM*
COc1ccc(C(=O)Nc2nc3ccccc3[nH]2)cc1	-15%	-33	-18%	?	?
CC/C(C)=C1\SC(N2CCN(C(C)=O)CC2)=NC1=O	0%	-5	.	9%	-7%
CCC(C)NC(=O)C1CCN(S(=O)(=O)c2cccc3nonc23)CC1 (stereo unspecified)	-7%	22	-9%	0%	0%
COCC(=O)Nc1cc(OC)cc(OC)c1	1%	36	.	4%	1%
CCN(CC)CCOc1ccc(/C(=C(/Cl)c2ccccc2)c2ccccc2)cc1	-4%	-71*!	-20%	-9%	-28%
O=C(c1ccc2c(c1)OCO2)N(CC1CCCO1)C1(C(=O)NC2CCCCC2)CCCCC1 (stereo unspecified)	0%	-5	.	5%	.
COc1cc(OC)cc(C(=O)Nc2ccc(-n3cnnn3)c(C)c2)c1	-17%	-4	i	14µM*	-13%
O=C(NCc1ccccc1)C(=O)NCC1OCCN1S(=O)(=O)c1ccc([N+](=O)[O-])cc1 (stereo unspecified)	-1%	-78*	10µM*	2%	?
CCN(CC)S(=O)(=O)c1ccc(N/N=C/c2cc(OC)c(OC)cc2OC)nc1	-9%	-9	-5%	1%	-12%
Cc1cc(NC(=O)NC(=O)c2ccccc2NC(=O)C(C)N)ccc1Oc1ncc(Br)cn1 (stereo unspecified)	8%	-83*	-22%	.	-29%
COC(=O)c1ccc(COc2ccc(-c3nn[nH]n3)cc2)cc1	-10%	-107*	.	-8%	.
Cc1ccc(C(=O)N/C(=C/c2ccc(-c3ccc([N+](=O)[O-])cc3)o2)C(=O)NCCCN(C)C)cc1	-4%	?	?	.	11µM*
CC(C)NC(=O)C1CCN(C(=O)c2cnn(-c3ccccc3)c2-n2cccc2)CC1	-3%	67	-8%	.	-10%
CCCCNc1c(-c2ccccn2)nc2nc(C)cc(C)n12	3%	15	1%	.	28%
COc1cc(/C=C2/SC(=S)N(Cc3ccccc3)C2=O)cc(Cl)c1O	-26%	?	i	-16%	i
COC(=O)c1c(C(=O)OC)c2ccccn2c1C(=O)c1ccc([N+](=O)[O-])cc1	-12%	-102*	-13%	4%	-7%
CCCCCCn1c(O)c(/C=N/N2CCCCCC2)c(=O)[nH]c1=O	-6%	-64*	-9%[7.34 µM]	1%	-6%[7.34 µM]
CCCNC(=O)c1ccccc1NS(=O)(=O)c1ccc(OC)c(OC)c1	2%	-4	.	3%	.
CN(Cc1cnn(-c2ccccc2)c1)C(=O)c1cccc(S(=O)(=O)N(C)c2ccccc2)c1	-5%	-26	-9%	.	-28%
CCCCCCC[n+]1ccc(/C=C/c2c(C)[nH]c3ccccc23)cc1	.	.	28µM*	.	256%
S=C(NC1CCCC1)N1CCN(C/C=C/c2ccccc2)CC1	-2%	-64*	-20%	1%	-19%
CC1(C(=O)OCC(=O)Nc2cc(S(=O)(=O)N3CCOCC3)ccc2Cl)CC1(Cl)Cl (stereo unspecified)	4%	-8	.	.	.
O=C(CCN1N=C(c2ccccc2)CCC1=O)NC1CCCCC1	2%	-77*	-19%	.	-13%
